Targets with a hit are over-represented here; the source holds about 8,800 in all. About 0.5% of all pairs of compound and target were hits. A number with no mark means an inactive call.
Legend:
Assay in all cases: log2 fold change, soluble protein after heating vs DMSO (PISA); higher = thermal stabilisation; K562 lysate, 10 uM; active = over 0.2 and 3.5 SD of the protein, either way, in both replicates (recomputed)
[1] = compound: NCC(=O)Nc1ccc(-n2nc(C(F)(F)F)cc2-c2ccc3c(ccc4ccccc43)c2)cc1
Outline: (§1)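 Soluble protein was defined as the supernatant remaining after 21,000xg for 90 min, following pooling of heated aliquots and adjustment to 0.5% NP-40 at 4°C. Before that, crude K562 extract at 1 mg/mL protein in PBS pH 7.4 with 1 mM MgCl2 was treated with 10 μM compound for 30 min and heated for 3 min across 48°C-58°C. Quantification used TMTpro 16plex LC-MS/MS with channel sums equalised, and values are log-two fold changes in thermal stability relative to solvent controls from duplicates.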

vorinostat = compound: O=C(CCCCCCC(=O)Nc1ccccc1)NO [vorinostat]
Outline: as §1

silmitasertib = compound: O=C(O)c1ccc2c(c1)nc(Nc1cccc(Cl)c1)c1ccncc12 [silmitasertib]
Outline: as §1

[2] = compound: O=C1NC(=O)C(c2cnc3ccccn23)=C1c1cn2c3c(cc(F)cc13)CN(C(=O)N1CCCCC1)CC2
Outline: as §1

entospletinib = compound: c1cn2cc(-c3ccc4cn[nH]c4c3)nc(Nc3ccc(N4CCOCC4)cc3)c2n1 [entospletinib]
Outline: as §1

UniProt Q9BTA9, sequence (Q9BTA9 whole entry, looked up): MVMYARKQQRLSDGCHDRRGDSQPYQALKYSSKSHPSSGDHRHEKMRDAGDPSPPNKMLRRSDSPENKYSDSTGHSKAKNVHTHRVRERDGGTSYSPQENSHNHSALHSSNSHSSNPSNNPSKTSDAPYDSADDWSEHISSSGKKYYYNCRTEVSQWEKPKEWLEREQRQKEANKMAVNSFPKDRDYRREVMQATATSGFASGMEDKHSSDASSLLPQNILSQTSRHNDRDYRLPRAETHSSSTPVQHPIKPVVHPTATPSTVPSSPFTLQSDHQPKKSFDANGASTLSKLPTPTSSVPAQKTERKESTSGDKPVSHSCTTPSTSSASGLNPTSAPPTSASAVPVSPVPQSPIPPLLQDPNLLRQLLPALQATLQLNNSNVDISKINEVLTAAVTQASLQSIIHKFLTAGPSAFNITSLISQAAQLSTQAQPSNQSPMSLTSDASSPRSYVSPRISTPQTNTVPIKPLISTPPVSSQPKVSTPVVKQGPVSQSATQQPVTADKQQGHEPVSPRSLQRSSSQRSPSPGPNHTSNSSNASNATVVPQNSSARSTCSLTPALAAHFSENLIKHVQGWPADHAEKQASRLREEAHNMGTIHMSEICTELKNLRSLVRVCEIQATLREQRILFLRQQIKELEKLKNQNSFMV
UniProt O75362, sequence (O75362 whole entry, looked up): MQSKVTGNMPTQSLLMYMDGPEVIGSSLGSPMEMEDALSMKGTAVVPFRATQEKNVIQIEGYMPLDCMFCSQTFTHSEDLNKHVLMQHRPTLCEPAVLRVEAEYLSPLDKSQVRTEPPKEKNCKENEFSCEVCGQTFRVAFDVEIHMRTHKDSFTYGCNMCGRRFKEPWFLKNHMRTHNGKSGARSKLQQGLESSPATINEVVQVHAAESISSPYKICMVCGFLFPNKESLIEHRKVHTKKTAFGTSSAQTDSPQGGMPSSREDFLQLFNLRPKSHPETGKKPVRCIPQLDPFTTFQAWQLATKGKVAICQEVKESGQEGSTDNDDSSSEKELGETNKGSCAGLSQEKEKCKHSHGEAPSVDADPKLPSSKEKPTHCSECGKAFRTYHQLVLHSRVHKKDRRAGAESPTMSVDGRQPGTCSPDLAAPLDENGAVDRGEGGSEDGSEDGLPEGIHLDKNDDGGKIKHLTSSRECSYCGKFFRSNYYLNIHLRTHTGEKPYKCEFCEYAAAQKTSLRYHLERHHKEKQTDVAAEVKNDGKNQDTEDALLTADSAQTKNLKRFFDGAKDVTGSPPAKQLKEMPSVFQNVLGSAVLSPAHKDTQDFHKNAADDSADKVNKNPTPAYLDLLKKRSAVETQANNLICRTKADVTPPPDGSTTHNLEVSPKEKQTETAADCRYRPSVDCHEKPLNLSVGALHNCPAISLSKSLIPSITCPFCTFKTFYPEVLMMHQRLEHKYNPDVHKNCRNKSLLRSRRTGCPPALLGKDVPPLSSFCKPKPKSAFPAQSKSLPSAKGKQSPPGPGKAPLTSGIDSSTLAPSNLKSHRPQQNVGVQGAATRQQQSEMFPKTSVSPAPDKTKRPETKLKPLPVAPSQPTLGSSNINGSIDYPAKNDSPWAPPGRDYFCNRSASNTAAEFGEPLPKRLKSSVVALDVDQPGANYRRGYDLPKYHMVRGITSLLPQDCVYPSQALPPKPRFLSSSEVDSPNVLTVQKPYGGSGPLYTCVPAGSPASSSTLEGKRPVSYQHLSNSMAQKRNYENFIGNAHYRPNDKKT
UniProt Q6PHR2, sequence (Q6PHR2 whole entry, looked up): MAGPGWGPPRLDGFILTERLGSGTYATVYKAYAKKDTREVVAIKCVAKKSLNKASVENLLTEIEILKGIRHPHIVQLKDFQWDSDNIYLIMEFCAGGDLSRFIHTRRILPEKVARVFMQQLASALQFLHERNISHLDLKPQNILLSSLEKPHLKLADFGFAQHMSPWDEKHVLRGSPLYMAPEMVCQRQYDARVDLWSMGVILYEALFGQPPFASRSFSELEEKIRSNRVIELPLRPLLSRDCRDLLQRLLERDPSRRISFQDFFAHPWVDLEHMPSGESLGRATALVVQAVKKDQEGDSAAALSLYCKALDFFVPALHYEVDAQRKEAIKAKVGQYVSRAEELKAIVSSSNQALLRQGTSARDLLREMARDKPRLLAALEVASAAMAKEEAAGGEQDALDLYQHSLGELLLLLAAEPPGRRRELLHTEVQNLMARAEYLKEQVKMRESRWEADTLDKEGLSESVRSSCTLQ
UniProt Q15906, sequence (Q15906 whole entry, looked up): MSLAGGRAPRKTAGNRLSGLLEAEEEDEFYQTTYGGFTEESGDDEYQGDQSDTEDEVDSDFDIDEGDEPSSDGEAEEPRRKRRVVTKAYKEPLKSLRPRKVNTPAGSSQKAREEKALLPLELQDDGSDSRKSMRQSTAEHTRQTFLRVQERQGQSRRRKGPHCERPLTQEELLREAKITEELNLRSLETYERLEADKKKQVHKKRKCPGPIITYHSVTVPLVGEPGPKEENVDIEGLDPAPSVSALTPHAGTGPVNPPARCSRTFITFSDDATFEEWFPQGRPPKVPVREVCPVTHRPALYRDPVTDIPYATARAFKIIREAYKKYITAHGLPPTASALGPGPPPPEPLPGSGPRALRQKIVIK
UniProt Q15776, sequence (Q15776 whole entry, looked up): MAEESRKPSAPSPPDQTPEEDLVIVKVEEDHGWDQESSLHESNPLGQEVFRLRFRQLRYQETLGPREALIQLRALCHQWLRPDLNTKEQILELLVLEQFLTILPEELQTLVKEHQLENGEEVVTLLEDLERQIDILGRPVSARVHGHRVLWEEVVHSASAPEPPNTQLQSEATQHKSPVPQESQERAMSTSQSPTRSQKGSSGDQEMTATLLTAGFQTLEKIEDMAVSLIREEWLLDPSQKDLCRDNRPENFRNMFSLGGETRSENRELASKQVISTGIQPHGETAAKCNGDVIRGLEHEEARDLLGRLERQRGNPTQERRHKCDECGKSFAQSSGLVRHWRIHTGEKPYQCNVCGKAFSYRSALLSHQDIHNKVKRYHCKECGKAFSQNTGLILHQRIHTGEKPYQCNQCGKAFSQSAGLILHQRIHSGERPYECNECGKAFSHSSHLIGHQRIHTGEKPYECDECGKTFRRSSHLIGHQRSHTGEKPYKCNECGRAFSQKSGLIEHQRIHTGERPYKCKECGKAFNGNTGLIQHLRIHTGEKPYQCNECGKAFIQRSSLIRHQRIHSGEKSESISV
UniProt Q9UKY1, sequence (Q9UKY1 whole entry, looked up): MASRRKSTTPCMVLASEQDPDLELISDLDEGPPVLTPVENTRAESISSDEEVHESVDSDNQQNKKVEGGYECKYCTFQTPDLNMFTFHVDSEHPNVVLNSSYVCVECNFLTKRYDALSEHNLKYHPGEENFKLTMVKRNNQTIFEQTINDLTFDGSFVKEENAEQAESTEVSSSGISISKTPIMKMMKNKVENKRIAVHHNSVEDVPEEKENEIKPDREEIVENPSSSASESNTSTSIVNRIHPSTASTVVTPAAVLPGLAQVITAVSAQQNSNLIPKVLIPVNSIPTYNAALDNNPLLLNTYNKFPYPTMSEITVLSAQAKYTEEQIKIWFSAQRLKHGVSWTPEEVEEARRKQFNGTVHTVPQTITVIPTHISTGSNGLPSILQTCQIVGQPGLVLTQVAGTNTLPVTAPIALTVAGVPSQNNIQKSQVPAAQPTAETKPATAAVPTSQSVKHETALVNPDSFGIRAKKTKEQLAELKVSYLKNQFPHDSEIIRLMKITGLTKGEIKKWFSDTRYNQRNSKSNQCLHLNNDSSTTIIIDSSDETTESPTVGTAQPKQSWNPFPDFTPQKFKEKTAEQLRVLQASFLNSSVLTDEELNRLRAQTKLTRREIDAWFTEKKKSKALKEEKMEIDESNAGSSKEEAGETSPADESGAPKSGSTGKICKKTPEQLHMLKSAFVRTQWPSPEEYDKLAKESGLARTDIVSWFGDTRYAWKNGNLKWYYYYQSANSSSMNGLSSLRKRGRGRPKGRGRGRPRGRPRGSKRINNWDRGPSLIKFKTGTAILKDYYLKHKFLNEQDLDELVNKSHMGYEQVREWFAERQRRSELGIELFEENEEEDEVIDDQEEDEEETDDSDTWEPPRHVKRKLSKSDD
UniProt O95619, sequence (O95619 whole entry, looked up): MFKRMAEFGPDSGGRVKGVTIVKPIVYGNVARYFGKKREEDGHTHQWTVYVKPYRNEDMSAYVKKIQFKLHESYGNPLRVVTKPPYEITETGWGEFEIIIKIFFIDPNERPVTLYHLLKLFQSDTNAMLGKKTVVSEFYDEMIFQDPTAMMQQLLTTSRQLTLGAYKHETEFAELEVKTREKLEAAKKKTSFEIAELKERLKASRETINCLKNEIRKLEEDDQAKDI
UniProt Q86WB0, sequence (Q86WB0 whole entry, looked up): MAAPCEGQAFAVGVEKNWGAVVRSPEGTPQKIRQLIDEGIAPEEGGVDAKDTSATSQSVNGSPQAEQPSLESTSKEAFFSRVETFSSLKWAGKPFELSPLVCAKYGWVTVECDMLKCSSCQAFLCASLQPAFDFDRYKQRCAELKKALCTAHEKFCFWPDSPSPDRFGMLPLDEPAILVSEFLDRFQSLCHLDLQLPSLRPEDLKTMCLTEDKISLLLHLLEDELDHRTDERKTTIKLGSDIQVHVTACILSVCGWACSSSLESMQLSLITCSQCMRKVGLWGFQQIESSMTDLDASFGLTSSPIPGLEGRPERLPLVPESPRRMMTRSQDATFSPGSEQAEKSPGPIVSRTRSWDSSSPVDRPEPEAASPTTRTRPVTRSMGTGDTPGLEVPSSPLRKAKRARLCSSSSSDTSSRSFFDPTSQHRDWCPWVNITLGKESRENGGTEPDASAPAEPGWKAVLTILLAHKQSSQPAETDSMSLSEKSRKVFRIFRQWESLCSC
UniProt Q96NC0, sequence (Q96NC0 whole entry, looked up): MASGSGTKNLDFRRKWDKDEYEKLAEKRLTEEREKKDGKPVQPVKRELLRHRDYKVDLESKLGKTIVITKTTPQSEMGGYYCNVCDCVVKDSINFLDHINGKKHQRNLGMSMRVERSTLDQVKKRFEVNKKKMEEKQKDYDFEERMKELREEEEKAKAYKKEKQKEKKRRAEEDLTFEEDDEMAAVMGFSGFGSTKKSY

Target	log2 fold change [1]	log2 fold change (vorinostat)	log2 fold change (silmitasertib)	log2 fold change [2]	log2 fold change (entospletinib)
ZKSCAN8 (UniProt Q15776)	0.015	0.229	-0.005	0.055	-0.002
USP48 (UniProt Q86UV5)	-0.054	-0.528 (active)	0.07	0.034	-0.102
ZHX1 (UniProt Q9UKY1)	0.043	-0.249	-0.094	-0.018	-0.082
XPNPEP1 isoform 3 (UniProt Q9NQW7)	0.006	-0.068	-0.001	-0.019	0.002
WDR3 (UniProt Q9UNX4)	-0.031	-0.255 (active)	0.044	0.01	-0.001
UQCC2 (UniProt Q9BRT2)	-0.019	0.121	-0.021	-0.06	-0.039
ZC3H13 (UniProt Q5T200)	0.174	-0.052	-0.008	-0.104	0.001
ZNF845 (UniProt Q96IR2)	-0.074	-0.297	0.364 (active)	-0.113	–
ZC2HC1A (UniProt Q96GY0)	0.104	-0.066	0.054	-0.008	-0.005
VPS37B (UniProt Q9H9H4)	0.029	-0.349 (active)	0.045	-0.035	-0.058
VAV3 isoform 4 (UniProt Q9UKW4)	0.128	-0.358	0.148	-0.115	0.295
VTN (UniProt P04004)	0.126	-0.07	-0.076	-0.085	-0.146
WDR20 isoform 7 (UniProt Q8TBZ3)	0.01	0.009	0.087	-0.013	0.018
ZNF598 isoform 3 (UniProt Q86UK7)	0.01	-0.338 (active)	0	0.024	-0.017
XPO5 (UniProt Q9HAV4)	0	-0.574 (active)	0.035	0.011	0.015
ZBTB40 (UniProt Q9NUA8)	0.073	-0.118	0.024	0.036	–
VPS41 (UniProt P49754)	-0.025	-0.471 (active)	0.004	-0.018	0.007
WDHD1 (UniProt O75717)	-0.011	-0.259 (active)	0.02	-0.018	0.016
WIPI2 (UniProt Q9Y4P8)	-0.036	-0.303 (active)	0.033	-0.005	-0.008
USP8 (UniProt P40818)	0.012	-0.324 (active)	0.013	0.009	0.012
ZNF217 (UniProt O75362)	0	-0.301 (active)	0.047	-0.054	-0.061
USP9X (UniProt Q93008)	0.011	-0.466 (active)	0.028	-0.012	0
ZMYND8 isoform 19 (UniProt Q9ULU4)	0.059	-0.224 (active)	0.029	0.006	-0.02
URGCP (UniProt Q8TCY9)	0	–	–	–	–
VPS16 (UniProt Q9H269)	-0.047	-0.543 (active)	0.076	-0.01	0.03
WRB (UniProt O00258)	0.082	0.131	-0.055	-0.012	0.146
WDR24 (UniProt Q96S15)	0.041	-0.202	0.134	0.032	0.022

Target	log2 fold change [1]	log2 fold change (vorinostat)	log2 fold change (silmitasertib)	log2 fold change [2]	log2 fold change (entospletinib)
VAMP2 (UniProt P63027)	0.071	0.016	-0.008	0.132	-0.054
VPS13C (UniProt Q709C8)	0.005	0.062	-0.033	0.027	-0.051
ZFPM1 (UniProt Q8IX07)	-0.009	-0.251 (active)	0	-0.03	-0.021
XPOT (UniProt O43592)	-0.012	-0.656 (active)	0.035	0.009	0.037
ULK3 isoform 4 (UniProt Q6PHR2)	-0.102	-0.05	0.242	0.046	0.273
UTP18 (UniProt Q9Y5J1)	0.045	-0.078	-0.014	0.029	-0.136
USP10 isoform 2 (UniProt Q14694)	0.022	-0.294 (active)	0	-0.002	-0.002
ZMAT2 (UniProt Q96NC0)	0.033	0.188	-0.051	-0.024	0.021
ZNF318 (UniProt Q5VUA4)	0.064	-0.332 (active)	-0.045	-0.059	-0.024
YTHDF3 (UniProt Q7Z739)	0.064	0.03	-0.084	-0.169	0.006
UTP3 (UniProt Q9NQZ2)	0.307 (active)	0.143	0.022	-0.039	0.02
USP34 (UniProt Q70CQ2)	0.005	-0.208 (active)	0.05	-0.012	-0.005
WDR62 isoform 4 (UniProt O43379)	0.045	-0.423 (active)	0.01	-0.014	-0.016
WDR41 (UniProt Q9HAD4)	-0.017	-0.284 (active)	0.022	-0.08	0.01
ZNF451 (UniProt Q9Y4E5)	0.064	-0.538 (active)	-0.003	-0.013	0.019
VPS72 (UniProt Q15906)	0.11	-0.401 (active)	-0.018	-0.029	-0.014
YEATS4 (UniProt O95619)	0.042	0.057	-0.029	-0.046	-0.037
ZC3HC1 (UniProt Q86WB0)	0.021	-0.368 (active)	-0.034	-0.03	0.01
WAC (UniProt Q9BTA9)	0.011	-0.309 (active)	-0.031	-0.014	-0.046
VAV1 (UniProt P15498)	-0.003	-0.268 (active)	0	-0.027	0.004
WDCP (UniProt Q9H6R7)	-0.066	-0.233 (active)	0.022	0.02	-0.036
YDJC (UniProt A8MPS7)	0.048	-0.443 (active)	0.023	-0.051	0.051
ZDHHC18 (UniProt Q9NUE0)	-0.064	-0.162	0.163	0.009	0.034
ZNF644 (UniProt Q9H582)	-0.007	0.222	-0.092	0.016	-0.022
VPS11 (UniProt Q9H270)	0.023	-0.509 (active)	-0.009	0.011	-0.006
VPS33A (UniProt Q96AX1)	0.011	-0.222 (active)	0.025	0.007	-0.018
VPS39 (UniProt Q96JC1)	0.009	-0.194	0.01	-0.005	0.013

From the supplement of paper PMC10849652
